Assay [1] can be described thus: qHTS assay for small molecules that induce genotoxicity in human embryonic kidney cells expressing luciferase-tagged ATAD5 (AID 651632). Note: nearly all actives have a fitted effect of over 15% in size. The gist of the method:
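HEK293T cells carrying a luciferase reporter tagged to ATAD5 were exposed to compound or DMSO vehicle for 16 hr at 37C, 5% CO2. Amplite was added, and after 30 min at room temperature luciferase activity was read as a marker of ATAD5 induction.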
On the technique in general: In qHTS, concentration-response curves come from the screen itself.

Assay [2] is described as follows: qHTS assay for small molecule agonists of the p53 signaling pathway - cell viability (AID 651633; calls by dose curve; note: nearly all actives have a fitted effect of over 30% in size; note: potency is the fitted concentration of half-maximal effect). An outline of the steps: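 Viability counter-read: CellTiter-Glo luminescence (30 min, room temperature) in the same p53RE-bla plates. These plates had been exposed to compounds for 16 h at 37 C.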
Assay [3] can be described thus: qHTS assay for small molecules that induce genotoxicity in human embryonic kidney cells expressing luciferase-tagged ATAD5 - cell viability (AID 651634; calls by dose curve; note: nearly all actives have a fitted effect of over 25% in size; note: potency is the fitted concentration of half-maximal effect). The gist of the method:
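HEK293T cells expressing luciferase-tagged ATAD5 were exposed to compound or DMSO for 15.5 hr at 37C, 5% CO2. Viability was then read as live-cell protease activity by CellTiter-Fluor fluorescence after 30 min at 37C.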

Assay [4] in a line: qHTS assay for small molecule disruptors of the mitochondrial membrane potential - cell viability (AID 720634; calls by dose curve; note: nearly all actives have a fitted effect of over 20% in size; note: potency is the fitted concentration of half-maximal effect). An outline of the steps: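 HepG2 cells seeded overnight at 37 C, then exposed to compound or DMSO for 1 hr at 37 C, 5% CO2. m-MPI dye added, then CellTiter-Glo for 30 min at room temperature; viability read as ATP luminescence.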
The nature of assay [5]: qHTS assay for small molecule disruptors of the mitochondrial membrane potential (AID 720635). Note: potency is the fitted concentration of half-maximal effect. The gist of the method:
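Mitochondrial membrane potential tracked with Mito-MPS dye, red aggregates (ex 540/em 590 nm) against green monomers (ex 490/em 535 nm). Compound treatment 1 hr at 37C, dye 30 min in HepG2.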

Assay [6] in a line: qHTS assay to test for compound auto fluorescence at 590 nm (red) in HepG2 cells (AID 720674). The gist of the method:
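Red autofluorescence (Ex/Em 540/590 nm, Rose Bengal sodium equivalents) was measured in HepG2 cells, 2,000 per well in MEM plus 10% FBS, plated overnight at 37 C. Readings were taken 1 hr after adding 23 nL compound or DMSO, at 37 C and 5% CO2.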

Assay [7] is described as follows: qHTS assay to test for compound auto fluorescence at 535 nm (green) in HepG2 cells (AID 720675).
Assay [8] is described as follows: qHTS assay to test for compound auto fluorescence at 590 nm (red) in HEK293 cells (AID 720679). The gist of the method: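 Red channel, Ex/Em 540/590nm; signal expressed as equivalency to Rose Bengal sodium. HEK293, 2,000 cells/well, 10% dialyzed FBS; 23 nL compound pinned after 4-5 hr attachment; overnight 37C/5% CO2 before reading.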
The nature of assay [9]: qHTS assay to test for compound auto fluorescence at 535 nm (green) in HEK293 cells (AID 720680).
The nature of assay [10]: qHTS assay to test for compound auto fluorescence at 460 nm (blue) in HEK293 cell free culture (AID 720681). An outline of the steps: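 Blue fluorescence (Ex 405/Em 460 nm, triamterene-equivalent) was read immediately after pin transfer of compound or DMSO into medium (DMEM, 10% FBS) without cells.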
The nature of assay [11]: qHTS assay to test for compound auto fluorescence at 535 nm (green) in HEK293 cell free culture (AID 720682). An outline of the steps: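 Intrinsic compound fluorescence is measured in culture medium containing 10% FBS, with excitation at 485 nm and detection at 535 nm, referenced to fluorescein.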
Assay [12] can be described thus: qHTS assay to test for compound auto fluorescence at 590 nm (red) in HEK293 cell free culture (AID 720683). An outline of the steps: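 Red-channel autofluorescence of compounds in culture medium (DMEM, 10% FBS), no cells, measured at 540/590 nm. Rose Bengal sodium is the reference fluorophore for equivalence.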
Assay [13] is described as follows: qHTS assay to test for compound auto fluorescence at 590 nm (red) in HepG2 cell free culture (AID 720684). An outline of the steps: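 Plate contents were MEM with 10% FBS plus test compound or DMSO, no cells. Fluorescence was recorded with 540 nm excitation and 590 nm emission.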
Assay [14] in a line: qHTS assay to test for compound auto fluorescence at 460 nm (blue) in HepG2 cell free culture (AID 720685). An outline of the steps: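 Compound (23 nL) or DMSO pinned into cell-free MEM with 10% FBS; blue fluorescence read at 405/460 nm excitation/emission, expressed as auto-fluorescence equivalency to triamterene.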
Assay [15] can be described thus: qHTS assay to test for compound auto fluorescence at 535 nm (green) in HepG2 cell free culture (AID 720686).
Assay [16] in a line: qHTS assay to test for compound auto fluorescence at 460 nm (blue) in HepG2 cells (AID 720687). The gist of the method:
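Blue-channel autofluorescence (Ex/Em 405/460 nm, triamterene-equivalent) was measured after 1 hr compound exposure at 37 C, 5% CO2. Cells were HepG2, plated overnight at 37 C in MEM plus 10% FBS.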

Assay [17] has as its target Glucocorticoid receptor (Homo sapiens) (UniProt P04150). Nature of the assay: qHTS assay to identify small molecule agonists of the glucocorticoid receptor (GR) signaling pathway (AID 720691; active = well fitted activation curve with a large enough effect in the signal ratio in the repeat runs, not every such curve was filed as active; the % refers to the signal ratio; note: potency is the fitted concentration of half-maximal effect). As to conditions: GR-bla HeLa, beta-lactamase reporter ratio, 18 h; activation: at 62.4 µM (top of the series). An outline of the steps: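 GR-bla HeLa cells (beta-lactamase reporter under glucocorticoid response element) were plated 4 h at 37 C/5% CO2, given compounds in DMSO, and incubated 18 h at 37 C. LiveBLAzer B/G FRET substrate was added for 2 h at room temperature, then fluorescence intensity read.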

Assay [18] is described as follows: qHTS assay to test for compound auto fluorescence at 460 nm (blue) in HEK293 cells (AID 720678). The gist of the method: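 Blue read-out at excitation 405 nm and emission 460 nm follows overnight compound exposure of HEK293 cells at 37C in 5% CO2. Activity is given as auto fluorescence equivalency to triamterene.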
Assay [19] concerns the target Glucocorticoid receptor (Homo sapiens) (UniProt P04150). As to the kind of experiment: qHTS assay to identify small molecule antagonists of the glucocorticoid receptor (GR) signaling pathway (AID 720692; active = well fitted inhibition curve with a large enough effect in the signal ratio in the repeat runs, not every such curve was filed as active; the % refers to the signal ratio). The gist of the method:
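GR-bla HeLa cells (beta-lactamase reporter under glucocorticoid response element) were pre-plated 4 h at 37 C, treated with compounds plus 5 nM dexamethasone (final) for 18 h, then read by LiveBLAzer B/G FRET fluorescence after 2 h.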

Where “and” joins values, the source holds several entries; their conditions need not be identical. Identical values can stand only once. Results filed as inconclusive are left out. More than one record can exist for a structure, and the calls need not agree. Calls of active or inactive are those of the source. Unless noted, calls come from the whole dose curve; as a rule, active = well fitted curve in the direction sought with a large enough effect in the repeat runs; inconclusive = weak or mixed curves; inactive = no such curve, though single readings can be large; an effect the other way counts as inactive or inconclusive.

Results on 9 compounds are retold here after PubChem BioAssay (Tox21).

Chain of Glucocorticoid receptor (Homo sapiens) (P04150 whole entry, looked up): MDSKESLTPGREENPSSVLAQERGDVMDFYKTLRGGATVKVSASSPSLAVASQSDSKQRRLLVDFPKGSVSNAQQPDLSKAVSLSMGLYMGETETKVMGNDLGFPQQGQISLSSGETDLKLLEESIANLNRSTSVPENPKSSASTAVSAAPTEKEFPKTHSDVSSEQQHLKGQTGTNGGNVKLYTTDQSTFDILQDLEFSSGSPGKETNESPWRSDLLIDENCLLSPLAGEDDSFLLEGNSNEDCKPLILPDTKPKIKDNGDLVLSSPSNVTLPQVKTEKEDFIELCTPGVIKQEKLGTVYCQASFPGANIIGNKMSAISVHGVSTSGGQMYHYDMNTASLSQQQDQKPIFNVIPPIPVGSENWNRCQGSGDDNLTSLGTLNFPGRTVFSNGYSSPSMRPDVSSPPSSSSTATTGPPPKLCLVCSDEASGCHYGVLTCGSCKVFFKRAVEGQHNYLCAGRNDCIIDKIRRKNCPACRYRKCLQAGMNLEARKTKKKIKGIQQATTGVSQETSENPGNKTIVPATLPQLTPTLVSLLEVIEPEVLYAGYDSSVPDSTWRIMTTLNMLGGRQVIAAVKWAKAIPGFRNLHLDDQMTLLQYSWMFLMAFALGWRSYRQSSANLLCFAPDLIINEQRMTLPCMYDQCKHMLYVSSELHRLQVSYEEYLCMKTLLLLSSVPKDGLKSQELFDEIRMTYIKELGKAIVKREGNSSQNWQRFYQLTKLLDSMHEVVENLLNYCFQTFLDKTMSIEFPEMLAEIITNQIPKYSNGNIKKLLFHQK

`COc1ccc2[nH]cc(CCN(C(C)C)C(C)C)c2c1`: the Potency entry in assay [1], in assay [2], in assay [3], in [4], in assay [5] and in assay [7] was “inactive” each time. Besides, the Potency result in assay [10], in assay [14], in assay [15], in assay [16] and in assay [17] was “inactive” in each case. The outcome in [6], in [8], in [9], in assay [11], in [12] and in [13] was inactive.

Turning to `Cc1cnc2c(C(=O)O)c(Cl)ccc2c1`, the Potency result in [1], in assay [2], in [3], in assay [4], in assay [7] and in assay [18] was “inactive” in each case. Besides, the Potency result in assay [10], in [14], in assay [15], in assay [16] and in assay [19] was “inactive” each time. The call in assay [6], in [8], in assay [9], in [11], in assay [12] and in assay [13] was inactive.

For the compound `CC(C)N(C(=O)SC/C(Cl)=C/Cl)C(C)C`, the Potency entry in [1], in [7], in assay [18], in [10], in [14] and in [15] was “inactive” in each case. Further, the Potency entry in assay [16] was “inactive”. Further, the Potency in assay [2] is 21.8 µM (active); in assay [3] it was 48.9 µM (active); in assay [4], 54.8 µM (active); in [5], 48.9 µM (active). For the same compound, the compound was classed as inactive in assay [6], in assay [8], in [9], in [11], in assay [12] and in assay [13].

For the compound `Brc1ccc(Oc2ccc(Br)cc2Br)c(Br)c1`, the Potency result in assay [1], in assay [2], in [3], in assay [4], in [7] and in assay [18] was “inactive” each time. The Potency entry in [10], in assay [14], in assay [15] and in assay [16] was “inactive” each time. Also, the Potency in assay [5] was 17.2 µM (active). For the same compound, the outcome in assay [6], in assay [9], in [11] and in [13] was inactive.

On to `O=S(=O)(O)F`, for which the Potency result in assay [1], in assay [2], in assay [3], in assay [4], in [5] and in assay [7] was “inactive” throughout. In addition, the Potency entry in assay [18], in [10], in assay [14], in assay [15] and in [16] was “inactive” in each case. The call in assay [8], in [9], in assay [11], in assay [12] and in assay [13] was inactive.

Turning to `CCN(CC)C(=S)S`, the Potency entry in [1], in assay [2], in assay [3], in [4], in [7] and in assay [10] was “inactive” throughout. The Potency result in assay [14], in [15], in assay [16] and in assay [19] was “inactive” throughout. In addition, the Potency was 2.98 µM (active) and inactive in assay [5]; “inactive and 4.9 µM (active)” in [17]. In addition, the call in [6], in assay [9], in assay [11] and in assay [13] was inactive.

Consider `COP(=S)(NC(C)C)Oc1ccc(C)cc1[N+](=O)[O-]` (configuration not stated), for which the Potency entry in assay [1], in [2], in assay [3], in assay [4], in [7] and in [10] was “inactive” each time. In addition, the Potency result in assay [14], in assay [15] and in assay [16] was “inactive” throughout. Also, the Potency in [5] is 24.3 µM (active). For the same compound, the compound was classed as inactive in assay [6], in [8], in assay [9], in [11], in assay [12] and in assay [13].

On to `c1cc[n+]2c(c1)-c1cccc[n+]1CC2`, for which the Potency result in assay [1], in [2], in assay [3], in assay [4], in assay [5] and in [7] was “inactive” in each case. The Potency result in assay [10], in assay [14], in [15], in assay [16], in assay [17] and in [19] was “inactive” throughout. The compound was classed as inactive in assay [6], in [8], in assay [9], in assay [11], in assay [12] and in [13].

Regarding `c1ccc(N=NNc2ccccc2)cc1`, the Potency result in [1], in assay [2], in assay [7], in assay [18], in assay [10] and in assay [14] was “inactive” each time. The Potency result in assay [15] and in assay [16] was “inactive” throughout. Besides, the Potency is 5.45 µM (active) in [3]; 56.4 µM (active) in assay [4]; 7.1 µM (active) and 5.45 µM (active) in assay [5]. In addition, the compound was called inactive in assay [6], in [9], in [11] and in assay [13].
